{
  "source": "PubChem BioAssay (NCATS)",
  "note": "Inconclusive results are not listed. Where a call stands in place of a potency, no number is given. The source made the active and inactive calls. Calls follow the shape of the dose curve; as a rule, active = well fitted inhibition curve with a large enough effect; inconclusive = small, poorly fitted or top-dose-only effect; inactive = flat fitted curve, though single readings scatter.",
  "data": [
    {"target": "Glutathione peroxidase 1 (Homo sapiens) (UniProt P07203)", "sequence (P07203 whole entry, looked up)": "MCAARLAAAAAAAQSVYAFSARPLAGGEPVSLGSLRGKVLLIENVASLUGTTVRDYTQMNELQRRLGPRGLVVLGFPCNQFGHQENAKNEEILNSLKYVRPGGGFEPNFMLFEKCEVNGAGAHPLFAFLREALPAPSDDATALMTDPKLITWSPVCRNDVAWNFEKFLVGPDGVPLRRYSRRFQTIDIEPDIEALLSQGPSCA", "assay": "Primary qHTS Assay for Inhibitors of Recombinant Selenoprotein Glutathione Peroxidase 1 (GPX1) (AID 1845191); also: nearly all actives have a fitted effect of over 65% in size", "conditions": "recombinant GPX1, GR-coupled NADPH fluorescence, 15 min; series mostly up to 48.8 µM", "procedure,_shortened": "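Recombinant GPX1 (10 nM final) was preincubated with compound for 30 min at room temperature, then reacted with 1 mM GSH, 0.5 mM CHP, 0.5 mM NADPH and 100 nM glutathione reductase; NADPH fluorescence (340/450 nm) was read at 0 and 15 min.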", "values": [
      {"smiles": "C[C@@H](N)C1CCC(C(=O)Nc2ccncc2)CC1", "note": "(stereo not given in full)", "Potency": "inactive"},
      {"smiles": "O=c1c(O)c(-c2cc(O)c(O)c(O)c2)oc2cc(O)cc(O)c12", "Potency": "inactive"},
      {"smiles": "Cc1cccc(-c2[nH]ncc2-c2ccc3ncccc3n2)n1", "Potency": "inactive"},
      {"smiles": "OC(CN1CCN(c2cccc(Cl)c2)CC1)C(c1ccccc1)c1ccccc1", "note": "(stereo not given)", "Potency": "inactive"},
      {"smiles": "CCOC(=O)C1=C(O)C(=O)N(Cc2ccccc2)C1", "Potency": "inactive"},
      {"smiles": "O=c1cc(N2CCOCC2)oc2c(-c3ccccc3)cccc12", "Potency": "inactive"},
      {"smiles": "CN(C)C(=O)[C@H](O)[C@H](Cc1ccccc1)NC(=O)c1cc2cc(Cl)ccc2[nH]1", "Potency": "inactive"},
      {"smiles": "CC(=O)N1CCN(c2ccc(OC[C@H]3CO[C@](Cn4ccnc4)(c4ccc(Cl)cc4Cl)O3)cc2)CC1", "Potency": "inactive"},
      {"smiles": "COC(=O)C1=C(C)NC(C)=C(C(=O)OCCCN2CCC(c3ccccc3)(c3ccccc3)CC2)C1c1cccc([N+](=O)[O-])c1", "note": "(stereo not given)", "Potency": "inactive"},
      {"smiles": "COc1cc2c(cc1OC)C1CC(=O)C(CC(C)C)CN1CC2", "note": "(stereo not given)", "Potency": "inactive"},
      {"smiles": "CC1(C)NC(=O)N(c2ccc([N+](=O)[O-])c(C(F)(F)F)c2)C1=O", "Potency": "inactive"},
      {"smiles": "Cc1nc(-c2ccc(OCC(C)C)c(C#N)c2)sc1C(=O)O", "Potency": "inactive"},
      {"smiles": "c1cnc2cc3c(cc2n1)C1CNCC3C1", "Potency": "inactive"},
      {"smiles": "O=C(O)c1cccc(-c2noc(-c3ccccc3F)n2)c1", "Potency": "inactive"},
      {"smiles": "Cc1cccc(C#Cc2ccccc2)n1", "Potency": "inactive"},
      {"smiles": "CN(C)CCCC1(c2ccc(F)cc2)OCc2cc(C#N)ccc21", "note": "(stereo not given)", "Potency": "inactive"},
      {"smiles": "O=Nc1c(-c2c(O)[nH]c3cc(Br)ccc23)[nH]c2ccccc12", "Potency": "inactive"},
      {"smiles": "CN1C(C(=O)Nc2ccccn2)=C(O)c2sccc2S1(=O)=O", "Potency": "inactive"},
      {"smiles": "NC(=NCc1ccccc1)NC(=O)c1nc(Cl)c(N)nc1N", "Potency": "inactive"},
      {"smiles": "Clc1ccc2c(N3CCN(CCCN4CCN(c5ccnc6cc(Cl)ccc56)CC4)CC3)ccnc2c1", "Potency": "inactive"},
      {"smiles": "CC(C)(S)[C@@H](N)C(=O)O", "outcome": "inactive [at 4.49 µM]"},
      {"smiles": "C[C@@H](c1ncncc1F)[C@](O)(Cn1cncn1)c1ccc(F)cc1F", "Potency": "inactive"},
      {"smiles": "O=C(c1ccccc1)c1ccc2n1CCC2C(=O)O", "note": "(stereo not given)", "Potency": "inactive"},
      {"smiles": "Nc1nc(N)c(N=O)c(OCC2CCCCC2)n1", "Potency": "inactive"},
      {"smiles": "Cc1cccc(C)c1OCC(=O)N[C@@H](Cc1ccccc1)[C@@H](O)C[C@H](Cc1ccccc1)NC(=O)[C@H](C(C)C)N1CCCNC1=O", "Potency": "inactive"}
    ]}
  ]
}
